{
  "source": "PubChem BioAssay (NCATS)",
  "note": "Results filed as inconclusive are left out. Active and inactive are the calls of the source. Calls follow the shape of the dose curve; as a rule, active = well fitted activation curve with a large enough effect; inconclusive = small, poorly fitted or top-dose-only effect; inactive = no such curve, though single readings can be large or run the other way. Potency is read from the fitted curve at half-maximal effect.",
  "data": [
    {"target": "Arylsulfatase A (Homo sapiens) (UniProt P15289)", "sequence (P15289 whole entry, looked up)": "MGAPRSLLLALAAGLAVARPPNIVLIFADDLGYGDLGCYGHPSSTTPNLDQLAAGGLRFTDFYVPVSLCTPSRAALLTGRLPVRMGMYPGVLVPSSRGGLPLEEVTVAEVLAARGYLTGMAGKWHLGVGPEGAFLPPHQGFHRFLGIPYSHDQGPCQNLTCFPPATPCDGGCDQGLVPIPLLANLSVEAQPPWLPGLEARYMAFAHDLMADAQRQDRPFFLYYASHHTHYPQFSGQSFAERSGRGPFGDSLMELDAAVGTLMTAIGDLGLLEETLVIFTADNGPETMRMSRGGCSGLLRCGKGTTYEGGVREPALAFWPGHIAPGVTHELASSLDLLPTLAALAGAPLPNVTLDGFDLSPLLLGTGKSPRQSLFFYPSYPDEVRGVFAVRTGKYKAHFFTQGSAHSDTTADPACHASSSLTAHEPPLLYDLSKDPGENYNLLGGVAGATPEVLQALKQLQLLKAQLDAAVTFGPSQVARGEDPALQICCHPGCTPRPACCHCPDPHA", "experiment": "qHTS screen for enhancers of Arylsulfatase A (ASA1): LOPAC Validation Assay (AID 720538); as to activity change, positive = activation: 0% is about no effect", "conditions": "ASA enzyme activity, LOPAC qHTS enhancer assay; series mostly up to 57.5 µM; activity change, positive = activation: at the top concentration", "summary_of_the_method": "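Cell-based enhancement test: residual ASA activity in SV40-transformed I179S patient fibroblasts is measured by pNCS turnover (0.5mM final, 14h, room temperature) following 48h compound incubation; higher fluorescence indicates activation.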", "values": [
      {"compound": "O=C(c1cc(O)c(O)c([N+](=O)[O-])c1)c1ccccc1F", "Potency": "19 µM (active)"},
      {"compound": "O=S(=O)(c1cccc2c(I)cccc12)N1CCCNCC1", "activity change, positive = activation": "-37.7% (inactive)"},
      {"compound": "N#C/C(=C\\c1ccc(O)c(O)c1)C(=O)NCCCc1ccccc1", "activity change, positive = activation": "0.941% (inactive)"},
      {"compound": "CCCCCCCCCCCCCCCCCC(=O)NCC(COP(=O)([O-])OCC[N+](C)(C)C)OCC", "note": "(centres undefined)", "outcome": "inactive"},
      {"compound": "COc1ccccc1N1CCN(CCCCNS(=O)(=O)c2cccc3c(N(C)C)cccc23)CC1", "activity change, positive = activation": "-23% (inactive)"},
      {"compound": "CCCCCCCCc1ccc(-c2ccc(C(=O)O)cc2)cc1", "activity change, positive = activation": "2.57% (inactive)"},
      {"compound": "C[C@@H](NC(=O)/C(C#N)=C/c1ccc(O)c(O)c1)c1ccccc1", "activity change, positive = activation": "-42.8% (inactive)"},
      {"compound": "CC(COc1ccc(/C=C/c2ccccc2)cc1)[N+](C)(C)C", "note": "(centres undefined)", "outcome": "inactive; inhibitor; fitted 3.7933 uM"},
      {"compound": "CC(C)NC[C@@H](O)c1ccc(O)c(O)c1", "activity change, positive = activation": "-101% (inactive)"},
      {"compound": "O=c1[nH]c2cc(C(F)(F)F)ccc2n1-c1cc(C(F)(F)F)ccc1O", "activity change, positive = activation": "-19.9% (inactive)"},
      {"compound": "NC(=O)C1=CN(C2OC(COP(=O)(O)OP(=O)(O)OC[C@H]3O[C@@H](n4cnc5c(N)ncnc54)[C@H](OP(=O)(O)O)[C@@H]3O)C(O)C2O)C=CC1", "note": "(some centres undefined)", "activity change, positive = activation": "14.4% (inactive)"},
      {"compound": "O=C(Nc1cccc(C(=O)Nc2ccc(S(=O)(=O)O)c3cc(S(=O)(=O)O)cc(S(=O)(=O)O)c23)c1)Nc1cccc(C(=O)Nc2ccc(S(=O)(=O)O)c3cc(S(=O)(=O)O)cc(S(=O)(=O)O)c23)c1", "activity change, positive = activation": "-5.37% (inactive)"},
      {"compound": "Nc1nc(Cl)nc2c1ncn2[C@@H]1O[C@H](COP(=O)(O)OP(=O)(O)OP(=O)(O)O)[C@@H](O)[C@H]1O", "activity change, positive = activation": "7.3% (inactive)"},
      {"compound": "O=C1NC(=O)/C(=C/c2ccc3nccnc3c2)S1", "activity change, positive = activation": "-57% (inactive)"},
      {"compound": "O=C(c1ccc(Cl)cc1)N1CCN(c2ccc([N+](=O)[O-])c3ncccc23)CC1", "activity change, positive = activation": "-57.1% (inactive)"},
      {"compound": "O=[N+]([O-])c1ccc2c(c1)S(=O)(=O)C=C2", "activity change, positive = activation": "-22.9% (inactive)"},
      {"compound": "Fc1ccc(C(OCCCc2cnc[nH]2)c2ccc(F)cc2)cc1", "activity change, positive = activation": "3.47% (inactive)"},
      {"compound": "C[C@@H](CN1CCC(Cc2ccccc2)CC1)[C@@H](O)c1ccc(O)cc1", "activity change, positive = activation": "39.5% (inactive)"},
      {"compound": "Clc1ccc(N2CCN(Cc3cc4ccccn4n3)CC2)cc1", "activity change, positive = activation": "-0.989% (inactive)"},
      {"compound": "C#CCN1C(C)=C(C(=O)OC)C(c2cccc([N+](=O)[O-])c2)C(C(=O)OCC)=C1C", "note": "(centres undefined)", "outcome": "inactive"},
      {"compound": "Cc1cc2c(cc1Cl)N(C(=O)Nc1ccc(Oc3cccnc3C)nc1)CC2", "activity change, positive = activation": "-33.3% (inactive)"},
      {"compound": "C[N+](C)(C)CC(=O)[O-]", "outcome": "inactive"},
      {"compound": "Nc1nc(Cl)nc2c1ncn2[C@@H]1O[C@H](CO)[C@@H](O)[C@H]1O", "outcome": "inactive"},
      {"compound": "CCCCC/C=C\\CC(O)/C=C/c1cccc(CC(O)CCCCO)n1", "note": "(centres undefined)", "activity change, positive = activation": "4.78% (inactive)"},
      {"compound": "O=C(c1ccc(OCCCc2cnc[nH]2)cc1)C1CC1", "outcome": "inactive"},
      {"compound": "C=C[C@@H]1CN2CC[C@@H]1C[C@H]2[C@H](O)c1ccnc2ccc(OC)cc12", "outcome": "inactive"},
      {"compound": "CC(=O)/C=C1\\C(=O)N(C)c2ccccc21", "activity change, positive = activation": "-14% (inactive)"},
      {"compound": "CN(C)c1nc(N)c(C(=O)N=C(N)N)nc1Cl", "outcome": "inactive"},
      {"compound": "COc1cc(SC)ccc1C(=O)N1CCC(Cc2ccccc2)CC1", "activity change, positive = activation": "19.4% (inactive)"},
      {"compound": "CCCC1(C)C(C#N)(C#N)C1(C#N)C#N", "outcome": "inactive"},
      {"compound": "Ic1ccc(N2CCN(Cc3c[nH]c4ncccc34)CC2)cc1", "activity change, positive = activation": "-44.7% (inactive)"},
      {"compound": "O=C(/C=C/c1ccc(O)c(O)c1)OCCc1ccccc1", "activity change, positive = activation": "-54.7% (inactive)"},
      {"compound": "COc1cc2c(CCNC(C)=O)c[nH]c2cc1Cl", "outcome": "inactive"},
      {"compound": "CC(C)Cc1ccc([C@H](C)C(=O)O)cc1", "outcome": "inactive; inhibitor; fitted 0.151 uM"}
    ]}
  ]
}
